The values that follow come from ChEMBL document CHEMBL3433997, “St. Jude Leishmania screening dataset” (2016).

Usually inhibition stands for the change of the read-out against control, counted positive when it falls.

What all share (type): functional
Experiment [1] deals with Solute carrier family 2, facilitated glucose transporter member 1 (Homo sapiens) (UniProt P11166). Nature of the experiment: ST_JUDE_LEISH: Cytotoxicity at 2uM final concentration against transgenic Leishmania Mexicana promastigotes LmGLUT1 that are glucose transport deficient and complemented with the human glucose transporter GLUT1. Activity is measured by DNA content using SYBR green in vitro.
Solute carrier family 2, facilitated glucose transporter member 1 (Homo sapiens), sequence (P11166 whole entry): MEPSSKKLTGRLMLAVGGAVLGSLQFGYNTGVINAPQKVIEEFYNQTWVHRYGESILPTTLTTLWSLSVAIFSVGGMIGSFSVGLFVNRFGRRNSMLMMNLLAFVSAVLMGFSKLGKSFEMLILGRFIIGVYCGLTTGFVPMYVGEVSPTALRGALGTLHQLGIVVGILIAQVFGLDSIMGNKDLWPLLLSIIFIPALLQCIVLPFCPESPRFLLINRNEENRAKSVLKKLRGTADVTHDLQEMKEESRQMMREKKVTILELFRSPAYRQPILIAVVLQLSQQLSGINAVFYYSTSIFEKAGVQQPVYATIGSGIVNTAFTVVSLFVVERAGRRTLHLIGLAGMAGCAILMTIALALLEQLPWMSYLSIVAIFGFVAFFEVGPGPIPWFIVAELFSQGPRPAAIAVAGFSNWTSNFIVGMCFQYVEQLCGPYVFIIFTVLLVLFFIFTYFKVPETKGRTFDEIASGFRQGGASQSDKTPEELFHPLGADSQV

For experiment [2], the target named is Hexose transporter 1 (Plasmodium falciparum) (UniProt O97467). Nature of the experiment: ST_JUDE_LEISH: Cytotoxicity at 2uM final concentration against transgenic Leishmania Mexicana promastigotes LmPfHT that are glucose transport deficient and complemented with the Plasmodium falciparum hexose transporter. Activity is measured by DNA content using SYBR green in vitro.

Experiment [3] concerns the target Glucose transporter (Leishmania mexicana) (UniProt O61059). Briefly: ST_JUDE_LEISH: Cytotoxicity at 2uM final concentration against transgenic Leishmania Mexicana promastigotes LmGT2 that are glucose transport deficient and complemented with the L. Mexicana glucose transporter 2. Activity is measured by DNA content using SYBR green in vitro.

Turning to `Cc1c(C)n(C2CCCC2)c2ncnc(OC3CCN(CC(=O)NC4CC4)CC3)c12`, the inhibition in experiment [1] worked out at 9.5%; in experiment [2], 6.34%; in experiment [3], 7.75%.

Consider `Cc1[nH]c(C)c(-c2ccc(-c3ccc(Cl)cc3)nc2)c(=O)c1Br`, for which the inhibition in experiment [1] is -0.04%; in experiment [2] it was -0.24%; in experiment [3], -1.28%.

`OC(CNc1ccnc(Nc2cccc(Cl)c2)n1)c1ccccc1C(F)(F)F` (centres undefined): the inhibition in experiment [1] was 4.32%; in experiment [2] it was 4.32%; in experiment [3], -0.94%.

For `Cc1cc(-c2cccc(CNC3CCN(C)CC3)c2)ccc1S(=O)(=O)NCCN1CCCC1`, the inhibition is 0.26% in experiment [1], 0.15% in experiment [2] and 0.59% in experiment [3].

Turning to `Cc1cccc2nc(-c3ccc(-c4ccc(CN5CC(C)OC(C)C5)cc4)cc3)[nH]c12` (centres undefined), the inhibition in experiment [1] is 4.48%; in experiment [2] it was 3.58%; in experiment [3], 0.01%.

Regarding `CCN(CC)CCCNCc1ccc(-c2ccc(C(F)(F)F)cc2)cc1`, the figures for the inhibition in experiment [1], in experiment [2] and in experiment [3] were 5.63%, 2.78% and -0.45%, respectively.

In the case of `CN1CCC(Oc2ccc(CN3CC[C@H](NC(=O)c4ccc(Cl)c(Cl)c4)C3)c3ccccc23)C1` (some centres undefined), the inhibition was 2.7% in experiment [1], 4.41% in experiment [2] and 3.37% in experiment [3].

Turning to `CCC(C)c1ccc(NC(=O)c2ccc(S(=O)(=O)Nc3ccc(OC)c(N4CCN(CC5CC5)CC4)c3)cc2)cc1` (centres undefined), the inhibition in experiment [1] is 1.59%; in experiment [2], -0.83%; in experiment [3], -1.88%.

For `CC(=O)Nc1nc(C(=O)Nc2ccc(-c3ccc(-c4nc5ccccc5[nH]4)cc3)cc2)cs1`, the inhibition in experiment [1] came to 4.03%; in experiment [2] it was 2.54%; in experiment [3], 3.01%.

`CCCCc1cc(NCC)nc(Nc2ccc(F)cc2)n1`: the inhibition in experiment [1] was found to be 18.4%; in experiment [2] it was 10.4%; in experiment [3], 4.95%.

Turning to `Cc1cc(NC2CCCC2)nc(Nc2ccc(F)cc2)n1`, the inhibition turned out to be 8.81% in experiment [1], 7.56% in experiment [2] and 0.46% in experiment [3].

With `Cc1cc(-c2ccc3c(c2)CCN(CCC2CCC(NC(=O)/C=C/c4cccc(Cl)c4)CC2)CC3)on1` (centres undefined), the inhibition in experiment [1] turned out to be 4.19%; in experiment [2], 3.51%; in experiment [3], 3.57%.

As for `Cc1ccc(CNC(=O)[C@H](CC(C)C)Nc2cc(C)nc(NCC3CCCCC3)n2)cc1`, the inhibition stood at 11.2% in experiment [1], 9.15% in experiment [2] and 9.26% in experiment [3].

For `CCCCCOc1ccc(C(O)C(CN2CCCCC2)c2ccccc2)cc1` (centres undefined), the inhibition worked out at 5.64% in experiment [1], 4.91% in experiment [2] and 5.39% in experiment [3].

Regarding `CC(=O)Nc1ccc(CN(Cc2ccc(F)cc2)Cc2ccc3c(c2)OCO3)cc1`, the values for the inhibition in experiment [1], in experiment [2] and in experiment [3] were 2.71%, 1.82% and 3.2%, respectively.

With `CCCCn1c(Sc2ccc(C#N)c([N+](=O)[O-])c2)nnc1-c1ccc(OC)cc1`, the inhibition in experiment [1] was 3.24%; in experiment [2] it was 2.64%; in experiment [3] it was 0.78%.

As to `Cc1c(C(=O)NCc2ccncc2)sc2nc(-c3cccc([N+](=O)[O-])c3)cn12`, the values for the inhibition in experiment [1], in experiment [2] and in experiment [3] were 0.53%, -1.39% and -3.15%, respectively.

Take `COC(=O)C1=CNC=C(C(=O)OC)C1c1ccc(Cl)c([N+](=O)[O-])c1`: the inhibition came out at 10.8% in experiment [1], 8.44% in experiment [2] and 6.42% in experiment [3].

Turning to `O=C(Nc1ccc(OC2CCN(Cc3ccsc3)C2)c(Cl)c1)c1ccc(F)cc1` (centres undefined), the inhibition in experiment [1] was 0.29%; in experiment [2], 0.51%; in experiment [3], 0.32%.

With `Cc1noc(C)c1-c1ccc2c(Nc3ccccc3C(C)(C)C)c(C(=O)NCc3ccccc3)cnc2c1`, the inhibition in experiment [1] turned out to be 6.6%; in experiment [2] it was 7.11%; in experiment [3] it was 3.62%.

As for `OCCN1CCN(C(=S)Nc2ccccc2)CC1`, the inhibition was 4.19% in experiment [1], 3.14% in experiment [2] and 3.02% in experiment [3].

For the compound `O=C(N[C@@H](Cc1ccccc1)C(=O)O)c1cc(-c2ccc(F)cc2)no1.O=C(N[C@@H](Cc1ccccc1)C(=O)O)c1conc1-c1ccc(F)cc1`, the inhibition in experiment [1] turned out to be 9.87%; in experiment [2], 6.76%; in experiment [3], 6.74%.

For the compound `Cc1ccc(NS(=O)(=O)c2ccc(C(C)N3CCC(N4CCCCC4)CC3)cc2)cc1C` (centres undefined), the inhibition in experiment [1] is -2.42%; in experiment [2], -0.86%; in experiment [3], 0.73%.

As to `O=C(Nc1cccc(CN2CCCN(Cc3ccsc3)CC2)c1)c1ccc(Cl)c(Cl)c1`, the inhibition in experiment [1] is 4.04%; in experiment [2] it was 2.57%; in experiment [3], -2.87%.

Consider `O=[N+]([O-])c1ccc2c(c1)c1ccccc1n2Cc1ccccc1O`, for which the inhibition in experiment [1] is 0.12%; in experiment [2], 1.04%; in experiment [3], -2.69%.

Turning to `CCCCN1CCN(c2cc(NS(=O)(=O)c3cccc(C(=O)Nc4ccc(C(F)(F)F)cc4)c3)ccc2OC)CC1`, the inhibition is 0.33% in experiment [1], -1.12% in experiment [2] and -1.22% in experiment [3].

As for `C=CCn1c(Sc2ccc(C#N)c([N+](=O)[O-])c2)nnc1-c1ccc(OC)cc1`, the inhibition in experiment [1] came out at 4.25%; in experiment [2] it was 6.95%; in experiment [3] it was 3.25%.

For `Cc1cc(=O)c2cc(Oc3ccc(OC(F)(F)F)cc3)ccc2[nH]1`, the inhibition in experiment [1] was -0.06%; in experiment [2] it was 0.96%; in experiment [3], -1.19%.

As to `Cc1cc(OCCCN2CCC(NS(=O)(=O)c3cccc(Br)c3)CC2)c2ccccc2n1`, the figures for the inhibition in experiment [1], in experiment [2] and in experiment [3] were 10.9%, 9.48% and 9.99%, respectively.

Consider `COc1ccc(CCN(C)CCc2ccc(NC(=O)c3cccc4c(=O)c5ccccc5sc34)cc2)cc1`, for which the inhibition in experiment [1] is 2.21%; in experiment [2] it was -0.35%; in experiment [3], 0.2%.

For the compound `COCCNCc1nc(-c2ccc3c(Nc4ccc(F)c(O)c4)ccnc3c2)cs1`, the figures for the inhibition in experiment [1], in experiment [2] and in experiment [3] were 2.38%, 1.29% and 0.42%, respectively.

Consider `O=C(/C=C/c1ccc(Cl)c(Cl)c1)NCCCCCN1CCC(NC(=O)Nc2cccc(Cl)c2)CC1`, for which the results for the inhibition in experiment [1], in experiment [2] and in experiment [3] were 3.22%, 4.71% and 3.33%, respectively.

Regarding `CN(Cc1ccncc1)C(Cc1ccccc1)C1CCN(Cc2ccc(O)c(Cl)c2)CC1` (centres undefined), the values for the inhibition in experiment [1], in experiment [2] and in experiment [3] were 1.88%, 2.51% and -0.31%, respectively.

Take `CCCc1cn2c3c(cc(C(=O)N[C@@H](Cc4ccccc4)[C@H](O)CNC4CCOCC4)cc13)N(C)S(=O)(=O)CC2`: the inhibition in experiment [1] is 0.07%; in experiment [2], 1.26%; in experiment [3] it was -0.3%.

Take `CCCC(C)N(Cc1ccc(C(C)(C)C)cc1)C(=O)c1ccc(OC)cc1` (centres undefined): the inhibition in experiment [1] is 9.4%; in experiment [2], 10.6%; in experiment [3] it was 7.03%.

As for `COCn1ccc2c3c(N)nc(N)nc3ccc21`, the inhibition is 0.07% in experiment [1], 6.21% in experiment [2] and 2.32% in experiment [3].

In the case of `Nc1ccc2[nH]cc(C3CCN(CC4CCC(NC(=O)/C=C/c5ccc(Cl)c(Cl)c5)CC4)CC3)c2n1` (centres undefined), the inhibition is -2.2% in experiment [1], -0.28% in experiment [2] and -4.12% in experiment [3].

For `COc1cc2nc(NCCCN3CCCCC3)nc(NCc3ccccc3)c2cc1OC`, the inhibition in experiment [1] was 2.96%; in experiment [2] it was 4.73%; in experiment [3], -0.35%.

Take `O=C(Nc1ccc2c(c1)CCC2)c1cccc(CN2CCCN(Cc3cccc(O)c3)CC2)c1`: the inhibition was 1.77% in experiment [1], -2.6% in experiment [2] and -0.46% in experiment [3].

With `CNC(=O)c1ccc2nc(C3CC3)n(CC3CCN(S(=O)(=O)c4cccc(Cl)c4)CC3)c2c1`, the inhibition in experiment [1] is 1.69%; in experiment [2], 1.44%; in experiment [3], 2.49%.

Regarding `Cc1ccccc1C1CCN(c2ccc(C(=O)Nc3ccccc3)cn2)CC1`, the inhibition in experiment [1] was -0.55%; in experiment [2], -0.98%; in experiment [3], -5.64%.

Regarding `Cc1cccc2nc(-c3cccc(-c4cccc(CN5CCCC5CN)c4)c3)[nH]c12` (centres undefined), the inhibition in experiment [1] is -0.26%; in experiment [2], -1.1%; in experiment [3], -2.17%.

In the case of `CN1CCN(c2nc(NCCc3ccc(O)cc3)nc(NCc3ccccc3-c3ccc(C(F)(F)F)cc3)n2)CC1`, the figures for the inhibition in experiment [1], in experiment [2] and in experiment [3] were 1.59%, 2.22% and 3.13%, respectively.
